Calls of active or inactive are those of the source. The calls were made as follows: active = hit-call score of the fitted dose curve at least 0.9, where 1 is the maximum; inactive = score below 0.9.

The nature of this assay: APR_HepG2_MicrotubuleCSK_24hr: Apredica 24-hour HepG2 Assay for Microtubule CSK Stabilty (AID 2282909). The conditions noted are these: HepG2 microtubule cytoskeleton imaging, actives raise or lower the signal. As for the experimental part: APR_HepG2_24hr is a cell-based, multiplexed-readout assay that uses HepG2, a human liver cell line, with measurements taken at 24 hours after chemical dosing in a 384-well plate.APR_HepG2_MicrotubuleCSK_24hr is one of 10 assay component(s) measured or calculated from the APR_HepG2_24hr assay. It is designed to make measurements of protein conformation, a form of conformation reporter, as detected with fluorescence intensity signals by HCS Fluorescent Imaging technology.Data from the assay component APR_HepG2_MicrotubuleCSK_24hr was analyzed into 1 assay endpoint. This assay endpoint, APR_HepG2_MicrotubuleCSK_24hr, was analyzed with bidirectional fitting relative to DMSO as the negative control and baseline of activity. Using a type of conformation reporter, measures of protein for gain or loss-of-signal activity can be used to understand the signaling at the cellular-level. Furthermore, this assay endpoint can be referred to as a primary readout, because this assay has produced multiple assay endpoints where this one serves a signaling function. To generalize the intended target to other relatable targets, this assay endpoint is annotated to the cell morphology intended target family, where the subfamily is cell conformation.
Cells were treated with dimethyl sulfoxide (DMSO) as a solvent control at a final concentration of 0.5% v/v or with compounds in DMSO with a resulting final DMSO concentration of 0.5% v/v. Compound treatment was done at concentrations of 0.39, 0.78, 1.56, 3.12, 6.24, 12.5, 25, 50, 100, and 200 uM in duplicate on each plate. Cells were treated with compounds for 1, 24, or 72 hr. Carbonyl […] m-chloro-phenylhydrazone (CCCP) and taxol were used as positive controls for mitochondrial function and cytoskeletal stability, respectively; DMSO served as the negative control for this experiment. Cells were fixed by the direct addition of 50 uL formaldehyde in Hank's Balanced Salt Solution (HBSS) to a final concentration of 3.7%. After incubation in the fixation medium for 30 min at room temperature (293-298 K), cells were rinsed twice with HBSS and treated with cell permeabilization buffer (16 uL of 0.5% Triton X-100) for 10 min at room temperature (293-298 K) before labeling. For mitochondrial membrane potential and mitochondrial measurements, pre-fixed cells were incubated with 50 uL of MitoTracker Red CMXRos (Invitrogen) at a concentration of 250 nM for 30 min before fixation. In the remaining cases, post-fixed cells were labeled by incubation with a multiplexed mixture of primary antibodies in HBSS for 60 min at room temperature (293-298 K) to detect immunoreactivity of c-Jun (1:500), phospho-histone H3 (1:100), phospho-histone H2A.x (1:200), p53 (1:400), alpha-tubulin (1:200) and Hoechst 33342 (2 ug/mL). Cells were labeled for multiplexed imaging on two separate plates: a) Hoechst 33342, MitoTracker Red, phospho-histone H3, and alpha-tubulin, and b) Hoechst 33342, phospho-histone H2A.x, and c-Jun. A final rinse with HBSS (50 uL) was performed before analysis. The primary and secondary antibodies for the proteins were phospho-histone H3 (rabbit anti-phospho-histone H3 and FITC-donkey anti-rabbit IgG), phospho-histone H2A.x (mouse anti-phospho-histone H2A.x and FITC-donkey anti-mouse IgG), c-Jun (rabbit anti-phospho-c-Jun and Cy3-donkey anti-rabbit IgG), p53 (sheep anti-p53 and Cy5-donkey anti-sheep IgG), alpha-tubulin (mouse anti-alpha-tubulin and Cy5-donkey anti-mouse IgG). These antibodies are available as the CellCiphr HepG2 assay kit (Millipore).Digital images of each well were captured using a Cellomics ArrayScan VTI (Thermo Scientific Cellomics) (0.8 NA objective, 0.63x optical coupler, and XF-93 filter set) at 20x magnification. The images were acquired using the autofocus feature of the ArrayScan instrument, which entails the following steps. First, the camera focuses on channel 1 (Hoechst 33342), where nuclei are identified. Second, a Z offset of 1 um is used for capturing mitochondria (MitoTracker Red). […]
In general, AC50 refers to the concentration giving half of the maximal activity seen. Take `CCc1c(C(=O)NN2CCCCC2)nn(-c2ccc(Cl)cc2Cl)c1-c1ccc(Br)cc1`: the concentration at half-maximal activity (AC50) is 39 µM (active).
The same measure, in the same setting: to `CCCCCCCCCCCCCO` belongs 117 µM (active); to `CN1CCN(Cc2cc(-c3ccc4[nH]c(=O)oc4c3)co2)[C@@H](c2ccc(F)cc2)C1`, 148 µM (active).
Take `COc1ccc(C)cc1N`: the call was inactive.
On the same count and under the same terms, next, `O=C(N[C@@H](Cc1ccccc1)[C@@H](O)C(=O)N1C[C@@H](O)[C@@H](O)C1)c1cc2cc(Cl)ccc2[nH]1`: “inactive”; `COC(=O)c1ccc(O)cc1`: “inactive”.
Still for that read-out and setting: to `CC1(C)NC(=O)NC1=O` belongs “inactive”.
Still for that read-out and setting: next, `Cc1cc(NC(=O)C(=O)O)cc(C)c1Oc1ccc(O)c2c1CCC2`: “inactive”.
For `Cc1ccc(Cl)cc1`, the result was inactive.
Regarding `CCCCCCCC=O`, the molecule was classed as inactive.
`O=C(O)Cc1ccccc1Nc1c(Cl)cccc1Cl`: the call was inactive.
Take `CC(C)(C)c1cc(O)c(C(C)(C)C)cc1O`: the outcome was inactive.
For the molecule `CCCCCC(=O)O`, the call was inactive.
`Cc1cccc(Nc2cc(Cl)nc(SCC(=O)O)n2)c1C`: the molecule was called inactive.
The same measure, in the same setting: next, `CCCCCCCCCCO`: “inactive”; `CCNc1cccc(C)c1`: “inactive”.
In the case of `Clc1cc(Cl)c(Cl)cc1Cl`, the molecule was called inactive.
Still for that read-out and setting: next, `CCCCCCCCCCCCCCCC`: “inactive”; `C[C@]12C=CC(=O)C=C1CC[C@@H]1[C@@H]2C(=O)C[C@@]2(C)[C@H]1CC[C@]2(O)C(=O)CO`: “inactive”.
The same measure, in the same setting: to `COc1ccc(S(=O)(=O)N2C(=O)[C@@](c3ccccc3OC)(N3C[C@H](O)C[C@H]3C(=O)N(C)C)c3cc(Cl)ccc32)c(OC)c1` belongs “inactive”; to `CCCc1cc(=O)[nH]c(=S)[nH]1`, “inactive”; to `O=[N+]([O-])C(CO)(CO)CO`, “inactive”.
For the molecule `COc1cc(S(=O)(=O)O)c(C)cc1N=Nc1c(O)ccc2cc(S(=O)(=O)O)ccc12`, the outcome was inactive.
On to `Oc1ccc2ccccc2c1N=Nc1ccccc1`, for which the result was inactive.
Still for that read-out and setting: to `Cc1ccccc1Cl` belongs “inactive”; to `CCCCOC(=O)CCCCCCCCC(=O)OCCCC`, “inactive”.
Still for that read-out and setting: next, `Cc1cc(=O)[nH]c(=S)[nH]1`: “inactive”; `OC[C@@H](O)[C@@H](O)[C@H](O)[C@H](O)CO`: “inactive”; `Nc1ccccc1N`: “inactive”.
On the same count and under the same terms, next, `CC(=O)OC/C=C(\C)CCC=C(C)C`: “inactive”; `CC(C)c1ccc(C(=O)N=C(N)N)cc1S(C)(=O)=O`: “inactive”.
For `O=C(OCCCCCOC(=O)c1ccccc1)c1ccccc1`, the outcome was inactive.
Same read-out and setting: to `Cc1oc(-c2ccccc2)nc1CCOc1cccc2c1ccn2CCC(=O)O` belongs “inactive”; to `COCCOC[C@H](CC1(C(=O)NC2CCC(C(=O)O)CC2)CCCC1)C(=O)Oc1ccc2c(c1)CCC2` (stereo not given in full), “inactive”.
Same read-out and setting: to `CN[C@H]1CC[C@@H](c2ccc(Cl)c(Cl)c2)c2ccc(S(N)(=O)=O)cc21` belongs “inactive”; to `C[Si]1(C)O[Si](C)(C)O[Si](C)(C)O[Si](C)(C)O1`, “inactive”.
Same read-out and setting: to `Cc1nc(-c2ccc3c(c2)CCN(CCC2CCC(NC(=O)/C=C/c4ccc(F)cc4)CC2)CC3)no1` (stereo not given) belongs “inactive”.
`COc1cc(-c2nc(NC(=O)c3cc4cc(C)cc(C)c4n3CC(=O)O)sc2CCC2CCCCC2)c(OC)cc1Cl`: the AC50 was 26.5 µM (active).
Take `Cc1c(C(=O)O)c(O)cc2c1C(=O)c1c(O)c([C@@H]3O[C@H](CO)[C@@H](O)[C@H](O)[C@H]3O)c(O)c(O)c1C2=O`: the molecule was called inactive.
Still for that read-out and setting: next, `CC(=O)Oc1ccccc1C(=O)O`: “inactive”.

The values are drawn from PubChem BioAssay (EPA / NIEHS).
